Measurements published in PubChem BioAssay.

Each compound was assayed against Nuclear receptor coactivator 1 (Homo sapiens) (UniProt Q15788) (assay: SRC1 coactivator transcriptional activity inhibitors, confirmation, cell-based, luminescence, quadruplicate (AID 588820;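 note: 0% = DMSO wells and 100% = gossypol 36 µM treated wells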)). Conditions: HEK293 GAL4-SRC1 luciferase reporter, at 3.6 µM, stronger effect = higher value;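 active = mean inhibition above 46.68%, the untreated control wells mean plus 3 SD; inactive = the rest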.
Nuclear receptor coactivator 1 (Homo sapiens), sequence (Q15788 whole entry, looked up, the tested form may be a part): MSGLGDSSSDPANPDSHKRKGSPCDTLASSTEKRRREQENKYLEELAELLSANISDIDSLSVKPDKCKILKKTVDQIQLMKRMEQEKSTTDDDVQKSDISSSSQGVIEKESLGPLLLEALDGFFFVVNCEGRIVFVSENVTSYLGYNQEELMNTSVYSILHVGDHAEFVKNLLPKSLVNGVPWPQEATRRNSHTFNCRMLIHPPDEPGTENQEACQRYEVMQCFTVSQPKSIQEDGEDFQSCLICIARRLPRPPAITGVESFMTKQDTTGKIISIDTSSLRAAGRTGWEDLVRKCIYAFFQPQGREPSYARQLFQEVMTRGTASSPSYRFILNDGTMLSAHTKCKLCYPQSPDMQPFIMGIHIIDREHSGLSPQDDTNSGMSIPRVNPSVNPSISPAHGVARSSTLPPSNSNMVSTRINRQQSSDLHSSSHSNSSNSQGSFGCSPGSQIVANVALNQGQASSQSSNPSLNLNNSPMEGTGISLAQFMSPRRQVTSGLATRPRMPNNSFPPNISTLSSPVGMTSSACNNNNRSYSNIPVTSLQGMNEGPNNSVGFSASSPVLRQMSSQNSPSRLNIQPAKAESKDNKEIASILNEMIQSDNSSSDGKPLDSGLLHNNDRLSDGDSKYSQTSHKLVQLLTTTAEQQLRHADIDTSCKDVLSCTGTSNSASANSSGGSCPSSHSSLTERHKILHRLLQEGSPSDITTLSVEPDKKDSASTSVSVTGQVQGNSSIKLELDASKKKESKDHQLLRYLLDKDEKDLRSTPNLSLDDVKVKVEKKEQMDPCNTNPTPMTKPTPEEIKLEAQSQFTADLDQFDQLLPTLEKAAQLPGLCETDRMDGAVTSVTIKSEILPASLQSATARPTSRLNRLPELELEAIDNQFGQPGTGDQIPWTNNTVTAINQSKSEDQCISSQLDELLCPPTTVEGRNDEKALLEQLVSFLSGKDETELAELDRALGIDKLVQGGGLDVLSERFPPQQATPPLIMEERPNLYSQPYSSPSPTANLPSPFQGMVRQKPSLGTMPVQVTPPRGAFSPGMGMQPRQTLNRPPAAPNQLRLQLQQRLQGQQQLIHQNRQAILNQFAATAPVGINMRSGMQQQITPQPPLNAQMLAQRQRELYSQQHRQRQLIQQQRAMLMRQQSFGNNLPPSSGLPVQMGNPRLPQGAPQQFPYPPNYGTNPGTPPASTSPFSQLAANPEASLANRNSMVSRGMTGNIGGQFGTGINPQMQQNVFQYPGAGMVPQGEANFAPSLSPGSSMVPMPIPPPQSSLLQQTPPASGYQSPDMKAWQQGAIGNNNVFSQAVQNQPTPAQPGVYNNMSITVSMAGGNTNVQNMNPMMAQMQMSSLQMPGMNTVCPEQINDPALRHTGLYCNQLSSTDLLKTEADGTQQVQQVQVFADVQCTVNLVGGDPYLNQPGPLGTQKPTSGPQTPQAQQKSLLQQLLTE

inhibition, inactive:
O=C(NCCc1ccc(F)cc1)C(=O)NCC1CCCN1S(=O)(=O)c1ccccc1 (centres undefined) -36.4%, COc1ccc(CCNC(=O)[C@H](CCSC)NC(=O)N2CCn3c2nc2ccccc23)cc1OC 1.44%, COc1cccc(C2=CC(=O)CC(C)(C)C2)c1 18.3%, Cc1sc2ncn3ncnc3c2c1C 37.9%, O=C(OCC(=O)N1CCN(S(=O)(=O)c2ccc(Cl)cc2)CC1)c1cccc(OC(F)F)c1 -50.5%, COc1ccccc1NC(=O)c1cc(S(=O)(=O)NC2CCCC2)ccc1F 3.42%, CCOc1ccc(NC(=O)CN(C)C(=O)C2CCN(c3ncnc4sc(C)c(C)c34)CC2)cc1OCC 0.38%, Cc1ccc(S(=O)(=O)N(C)c2ccc(C(=O)Nc3ccccc3C(=O)N3CCOCC3)cc2)cc1 -10.1%, O=C(COC(=O)c1c(Cl)cccc1Cl)Nc1cc(Cl)ccc1Oc1ccccc1 -14.1%, CC(C)=CCCC(C)CN1CCC(n2nccc2NC(=O)c2ccccc2)CC1 (centres undefined) -6.47%, Cc1cccc(NC(=O)CSCC(=O)N2CCCc3ccccc32)c1 -14.1%, Cc1cn(Cc2ccccc2Cn2cc(C)c(=O)[nH]c2=O)c(=O)[nH]c1=O -23.2%, COc1ccc(-n2c(SC(C)C(=O)Nc3ncc(Cl)cc3Cl)nc3ccccc32)cc1 (centres undefined) 35.4%, CCOc1ccc(-c2[nH]ncc2-c2ccc(Cl)cc2)c(O)c1 -8.3%, c1ccc2c(c1)CCN(c1nc3cc4c(cc3s1)OCCO4)C2 -22.2%, CCOc1cccc(C(=O)Nc2nc(-c3ccc(S(=O)(=O)N4CCOCC4)cc3)cs2)c1 -29.3%, O=C1c2cccc(OCc3ccc(F)cc3)c2CCN1Cc1ccccc1 20.6%, COc1ccc(CCN(C)C(=O)CSc2nnc(C3CC3)n2N)cc1OC 6.18%, COC(=O)C(C)NC(=O)C12CC3CC(C1)CC(c1ccc(C)cc1)(C3)C2 (centres undefined) -5.33%, COc1ccc(S(=O)(=O)N2CCOC23CCN(S(=O)(=O)c2ccc(Cl)cc2)CC3)cc1 -7.54%, COc1cccc(OCCn2cc(C(C)=O)c3ccccc32)c1 10.7%, O=C(NC(=S)NCC1CCCO1)c1ccccc1[N+](=O)[O-] (centres undefined) -12.7%, COc1ccc(CCNc2c3ccccc3nc3ccccc23)cc1OC -6.86%, O=C(CN1C(=O)CCC1=O)Nc1ccc(S(=O)(=O)N2CCOCC2)cc1 -20.2%
